Records with an inconclusive call do not appear. A call without a number means that no potency is given here. Active and inactive are the calls of the source. The call rests on the fitted dose curve; in most records, active means well fitted curve in the direction sought with a large enough effect; inconclusive means small, poorly fitted or top-dose-only effect, or another doubt; inactive means no such curve, though single readings can be large or run the other way.

Drawing on PubChem BioAssay AID2672 (National Center for Advancing Translational Sciences (NCATS), 2010), this text covers Potency for 30 molecules.

The nature of this assay: qHTS Assay Multiplex Screening to Identify Dual Action Probes in a Cell Model of Huntington: Cytoprotection in HTT Q25 expressing cells (ATP). The note with it: PC12 HTT-Q25 inducible, ATP luminescence, 40 h; series mostly up to 46.1 µM. The text has this:
NIH Chemical Genomics Center [NCGC] NIH Molecular Libraries Probe Production centers Network [MLPCN] MLPCN Grant: MH084839-01A1 Assay Submitter (PI): Wei Zheng NCGC Assay Overview: Huntington's disease is a neurodegenerative disorder caused by a trinucleotide repeat expansion in Exon 1 of the Huntingtin gene. The CAG trinucleotide encodes glutamine and polyglutamine expansions cause cell death in selective areas of the brain. Huntington polyglutamine repeats have the tendency to form aggregates which are observable in later stages of the disease. The exact nature of the aggregates, whether toxic, protective, or insignificant, is unclear. A stable PC12 cell line containing a gene fusion of Exon 1 of the Huntingtin gene linked to GFP under the control of the inducible ecdysone promoter were used as the cell-based model of Huntington Disease for high throughput screening. Exon 1 of the Huntingtin gene contained an expansion of 103 polyglutamines (Q103) which, when expressed, caused cell death and distinct, bright GFP aggregates. The amount of cell death and the size and intensity of GFP aggregates increased over time and induction level. The cell death were quantified with a measurement of ATP content in the cells. A maximal 40-50% of cell death was observed when the Huntington gene was induced in this cell line. We optimized this assay in a homogeneous 1536 well format. A quantitative high throughput screen (qHTS) was conducted on the PC12 cells which were induced to express the toxic fusion construct. Small molecules which prevented cell death were identified by using a luminescent ATP quantification method (Perkin Elmer's ATPlite). To characterize compound effects on a different form of the HTT protein, PC12 cells stably containing a construct with an ecdysone inducible promoter expressing GFP fused to the exon 1 of HTTQ25 (Huntington protein which containing a 25 ployglutamine expansion) were used. Less cytoxicity occurs upon induction of HTTQ25.
PC12 cells stably containing a construct with an ecdysone inducible promoter expressing GFP fused to the exon 1 of HTTQ25 (Huntington protein which containing a 25 ployglutamine expansion) were used. NCGC Assay Protocol Summary: Sequence, Parameter, Description 1, Reagent, 5 uL 1500 cells/well 1536 TC treated White clear bottom plate 2, Compound, 23 nL Tebufenozide inducer (100 nM final) to all columns 3, Compound, 23 nL 40 uM to 0.5 nM Libraries 4, Time, 40 hours at 37C 5, Reagent, 5 ul ATPLite cell death assay reagent 6, Detector, 4 sec integration with a Viewlux Luminescent Media consisted of phenol red free DMEM + 5% equine serum (Hyclone # SH30072.03 ), 5% supplemented Bovine Calf Serum (Hyclone # SH30074.03 ), 1x pen/strep, no G418
Consider `Cn1nnnc1Sc1ncnc2scc(-c3ccc(C(F)(F)F)cc3)c12`, for which the Potency entry is “inactive”. Then `Cn1nnnc1Sc1ncnc2scc(-c3ccc(C(=O)OC(C)(C)C)cc3)c12`, with “inactive”; and `COc1cccc(-c2csc3ncnc(Sc4nnnn4C)c23)c1`, with 31.6 µM (active).

Regarding `Cc1cccc(-c2csc3ncnc(Sc4nnnn4C)c23)c1`, the Potency result was “inactive”. Turning to `Cn1nnnc1Sc1ncnc2scc(-c3ccc(Br)cc3)c12`, the Potency result was “inactive”. Take `Cn1nnnc1Sc1ncnc2scc(-c3cccc(F)c3)c12`: the Potency entry was “inactive”. For the molecule `Cn1nnnc1Sc1ncnc2scc(-c3ccc(S(C)(=O)=O)cc3)c12`, the Potency result is “inactive”. As to `Cn1nnnc1Sc1ncnc2scc(-c3cccc(C#N)c3)c12`, the Potency result is “inactive”. On to `Cn1nnnc1Sc1ncnc2scc(-c3ccccc3Br)c12`, for which the Potency entry is “inactive”. In the case of `Cn1nnnc1Sc1ncnc2scc(-c3ccc(-c4ccccc4)cc3)c12` it was “inactive”. For the molecule `CC(=O)c1ccccc1-c1csc2ncnc(Sc3nnnn3C)c12`, the Potency entry is “inactive”. In the case of `Cc1ccccc1-c1csc2ncnc(Sc3nnnn3C)c12` it was “inactive”. For `Cn1nnnc1Sc1ncnc2scc(-c3cc4ccccc4o3)c12`, the Potency result is “inactive”. For `Cn1nnnc1Sc1ncnc2scc(-c3ccc(N)cc3)c12`, the Potency result is “inactive”. As to `Cn1nnnc1Sc1ncnc2scc(-c3cccc(Br)c3)c12`, the Potency result is “inactive”. Then `CC(=O)c1ccc(-c2csc3ncnc(Sc4nnnn4C)c23)cc1`, with “inactive”. On to `COc1ccccc1-c1csc2ncnc(Sc3nnnn3C)c12`, for which the Potency result was “inactive”.

For `Cn1nnnc1Sc1ncnc2scc(-c3cccc(N)c3)c12`, the Potency result was “inactive”. In the case of `Cn1nnnc1Sc1ncnc2scc(-c3ccsc3)c12` it was 10 µM (active); in that of `Cn1nnnc1Sc1ncnc2scc(-c3ccc([N+](=O)[O-])cc3)c12`, “inactive”; in that of `Cn1nnnc1Sc1ncnc2scc(-c3cccs3)c12`, “inactive”. With `Cn1nnnc1Sc1ncnc2scc(-c3ccc(Cl)cc3)c12`, the Potency result was “inactive”. Take `Cn1nnnc1Sc1ncnc2scc(-c3ccc(F)cc3)c12`: the Potency entry is “inactive”. As to `Cn1nnnc1Sc1ncnc2scc(-c3cccc(C(F)(F)F)c3)c12`, the Potency result is “inactive”. In the case of `Cn1nnnc1Sc1ncnc2scc(-c3ccccc3C(F)(F)F)c12` it was “inactive”; in that of `Cn1nnnc1Sc1ncnc2scc(-c3cccc4c3sc3ccccc34)c12`, “inactive”.

`COc1ccc(-c2csc3ncnc(Sc4nnnn4C)c23)cc1`: the Potency result was “inactive”. For the molecule `Cn1nnnc1Sc1ncnc2scc(-c3ccccc3)c12`, the Potency result is “inactive”.

Regarding `Cn1nnnc1Sc1ncnc2scc(-c3ccccc3[N+](=O)[O-])c12`, the Potency result was “inactive”.

As for `Cn1nnnc1Sc1ncnc2scc(-c3cccc(Cl)c3)c12`, the Potency result was “inactive”.
